DAX1 inh-1: inhibitors of human orphan nuclear receptor DAX1 (NR0B1). HEK293 Gal4-DAX1 luciferase reporter, luminescence. inhibition, % at 6.75 µM. 340,000 compounds, 0.99% hits. AID 504766;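 active = inhibition above the mean over all tested compounds plus 3 SD, cut at about 4.2% in these data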;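 note: 0% = DAX1-transfected cells with DMSO and 100% = empty-vector control cells with DMSO; inhibition shows as a rise in luminescence from relieved DAX1 repression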
Target sequence (P51843 207-470 limits assumed): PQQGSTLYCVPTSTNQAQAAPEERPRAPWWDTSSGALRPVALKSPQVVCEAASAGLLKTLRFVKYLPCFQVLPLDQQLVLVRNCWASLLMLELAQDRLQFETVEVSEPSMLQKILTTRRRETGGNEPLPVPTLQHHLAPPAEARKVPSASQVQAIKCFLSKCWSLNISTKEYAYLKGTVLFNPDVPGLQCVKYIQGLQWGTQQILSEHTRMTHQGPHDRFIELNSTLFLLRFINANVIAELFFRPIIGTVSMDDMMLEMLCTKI
hgDAF12 agonist: activates the H. glycines DAF-12 receptor ligand-binding domain; activation, % at 6.8 µM; AID 687014; HEK293 GAL4-hgDAF12 UAS-luciferase reporter, agonist luminescence; normalized to butyrate control; 370,000 compounds, 1.8% hits;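 active = activation above a cutoff set at the mean of all screened compounds plus 3 SD, cut at about 10% in these data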;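 note: 0% = DMSO wells and 100% = sodium butyrate wells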
hcDAF-12 act: H. contortus DAF-12 activation, primary screen; 370,000 compounds, 1.4% hits; activation, % at 6.8 µM; HEK293 hcDAF-12 lit1-tk-luc reporter, luminescence; 0% DMSO, 100% Δ7-dafachronic acid;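 active = activation above the mean of all tested compounds plus 3 SD, cut at about 5.5% in these data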;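 note: 100% = response to 3 µM Δ7-dafachronic acid high control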
DAX1 inh-2: inhibitors of DAX1 repression of SF-1 activated StAR promoter. inhibition, % at 6.8 µM. HEK293T StAR-luciferase reporter, SF-1/DAX-1 repression relief. AID 652010. 370,000 compounds, 1.1% hits;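 active = inhibition above the mean over all tested compounds plus 3 SD, cut at about 3.6% in these data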;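 note: 0% = DAX-1 cells with DMSO and 100% = cells lacking DAX-1 with DMSO; higher inhibition means more luminescence from relief of DAX-1 repression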
ssDAF12 agonist: S. stercoralis DAF-12 activation, primary screen | HEK293 ssDAF-12/GRIP1 lit1-tk-luc reporter, luminescence; % of 3 µM dafachronic acid response | activation, % at 6.8 µM | 370,000 compounds, 1% hits;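 active = activation above the mean over all tested compounds plus 3 SD, cut at about 0.9% in these data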;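 note: 0% = DMSO-only wells and 100% = 3 µM delta7-dafachronic acid wells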
DAX1 conf: confirmation of human DAX1 (NR0B1) inhibitors. shares compounds with DAX1 inh-2. HEK293T StAR-promoter luciferase reporter, SF-1/DAX-1 repression. inhibition, % at 6.8 µM. 2,400 compounds, 87% hits. AID 652134;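 active = inhibition above the average of every tested compound plus 3 SD, cut at about 3.8% in these data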;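 note: 0% = DAX-1 cells with DMSO and 100% = no DAX-1 control cells with DMSO; active compounds raise luminescence by relieving repression of the StAR reporter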
SF1 AF2mut Luc: counter-screen for DAX1 inhibitors: nonselective inhibitors with SF-1 AF2 mutant; inhibition, % at 6.8 µM; HEK293 StAR-luciferase, luminescence; AID 652136; 2,400 compounds, 78% hits; shares compounds with DAX1 inh-2;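 active = inhibition above the mean of all tested compounds plus 3 SD, cut at about 3% in these data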;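 note: 0% = DAX-1 transfected cells with DMSO and 100% = cells without DAX-1 with DMSO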
LXR ag: LXR-beta agonism as hcDAF-12 counter-screen | shares compounds with hcDAF-12 act | HEK293 Gal4-LXR tk-luc reporter, luminescence, 24 h; normalized: DMSO 0%, positive control 100% | activation, % at 6.8 µM | 3,400 tested, under 10 active;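 active = mean percent activation of the reporter above a cutoff set as the average over tested compounds plus their standard deviation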
Target sequence (P55055 whole entry, looked up, the tested form may be a part): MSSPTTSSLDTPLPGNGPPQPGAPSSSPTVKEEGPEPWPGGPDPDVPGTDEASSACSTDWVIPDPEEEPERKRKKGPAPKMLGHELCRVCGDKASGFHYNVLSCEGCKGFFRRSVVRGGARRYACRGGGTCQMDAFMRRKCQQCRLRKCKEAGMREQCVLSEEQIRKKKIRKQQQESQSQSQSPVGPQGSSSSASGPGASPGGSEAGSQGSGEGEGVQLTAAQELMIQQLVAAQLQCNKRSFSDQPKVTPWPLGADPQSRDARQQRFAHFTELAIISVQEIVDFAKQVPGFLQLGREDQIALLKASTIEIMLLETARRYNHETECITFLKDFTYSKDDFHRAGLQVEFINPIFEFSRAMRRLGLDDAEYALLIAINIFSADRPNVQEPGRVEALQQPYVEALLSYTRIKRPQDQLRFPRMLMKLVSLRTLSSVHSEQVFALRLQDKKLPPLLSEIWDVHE
hcDAF12 ag: confirmation of H. contortus DAF-12 agonists | HEK293 hcDAF-12 lit1-tk-luc reporter, luminescence; % of Δ7-dafachronic acid response | activation, % at 6.8 µM | shares compounds with hcDAF-12 act | AID 743032 | 3,400 compounds, 61% hits;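 active = mean activation across triplicate tests above the threshold derived from the earlier primary screen, cut at about 5.5% in these data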;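 note: 0% = DMSO only wells and 100% = 3 µM Δ7-dafachronic acid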
hgDAF12 conf: hgDAF-12 agonism, confirmation assay | HEK293 GAL4-hgDAF12 luciferase reporter, agonist mode; percent of butyrate response | AID 743050 | 3,300 compounds, 80% hits | shares compounds with hgDAF12 agonist | activation, % at 6.8 µM;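 active = mean activation over triplicate wells above the hit cutoff derived from the earlier primary screen, cut at about 11% in these data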;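 note: 0% = DMSO low control and 100% = 2 mM sodium butyrate high control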
LXRb DAF12 ctr: counter-screen for DAF-12 agonists: agonists of human LXR-beta | shares compounds with hgDAF12 agonist | HEK293 Gal4-LXR luciferase reporter, 24 h | activation, % at 6.8 µM | 3,300 tested, under 10 active;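 active = mean activation of the triplicate above a set limit carried over from the primary screen, none filed active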
Active calls of the source: *; · = no result given. Compounds with a hit are over-represented: about 4.1% of the library has one in this group of screens.

SMILES	DAX1 inh-1	hgDAF12 agonist	hcDAF-12 act	DAX1 inh-2	ssDAF12 agonist	DAX1 conf	SF1 AF2mut Luc	hgDAF12 conf	LXRb DAF12 ctr	others
CCOC(=O)CC[C@@]1(C(=O)OCC)C[C@@H](CC(=O)NCCc2ccccc2OC)C(=O)N2CCCC=C21	·	-3.0	-0.9	-1.1	-0.9	·	·	·	·
CC(=O)Oc1ccc2c(=O)c(-c3nc4ccccc4s3)coc2c1	-0.1	13.3*	6.7*	5.7*	0.4	5.7*	2.3	9.2	0.4	LXR ag=1.2;hcDAF12 ag=9.0*
CCCN1Cc2cccc(C(=O)Nc3ccc4c(c3)OCO4)c2C1=O	-0.3	1.1	-1.3	0.4	-0.9	·	·	·	·
c1ccc2nc3c(ccc4ccccc43)cc2c1	1.8	20.6*	11.9*	4.5*	0.9*	11.5*	10.0*	16.4*	0.6	LXR ag=1.3;hcDAF12 ag=11.5*
Cc1ccc(-c2cc(-c3ccccc3Cl)[nH]n2)c(O)c1	6.8*	19.8*	10.3*	6.0*	1.4*	13.8*	8.0*	20.9*	0.8	LXR ag=0.9;hcDAF12 ag=10.9*
CCOC(=O)/C(C#N)=C/c1cc2ccccc2nc1N1CCOCC1	-0.1	-1.6	0.1	0.0	-0.7	·	·	·	·
COc1ccc(/C=N/N=C(\N)c2nonc2N)cc1	-2.0	15.5*	12.2*	8.7*	0.5	14.4*	5.9*	16.1*	0.9	LXR ag=1.4;hcDAF12 ag=6.6*
Cc1cccc(-n2ncc3c(NCc4cccnc4)ncnc32)c1	1.6	13.5*	-0.9	4.7*	-1.0	8.1*	4.2*	11.7*	0.4
COC(=O)c1sc2nc3c(cc2c1N)CCCC3	3.3	24.7*	6.5*	5.1*	0.2	12.7*	6.8*	18.5*	1.0
CC1(C)CC(=O)C=C(Nc2ccccc2NC(=O)c2cc(F)cc(F)c2)C1	·	3.1	-3.7	-0.3	-0.9	·	·	·	·
COc1ccc(-c2cn3cc(C)ccc3n2)cc1Br	-2.0	19.7*	13.5*	6.9*	1.2*	18.8*	8.2*	20.3*	1.3	LXR ag=1.3;hcDAF12 ag=6.5*
Cn1c(NC(=O)CCC2CCCCC2)cc(=O)n(C)c1=O	3.1	13.7*	5.5	5.6*	-0.5	12.0*	6.0*	11.8*	0.7
Cc1cccc2c(N=NC(=O)C(C)n3cnc4ccccc4c3=O)c(O)[nH]c12 (configuration not stated)	-0.5	-0.7	0.4	-0.1	-1.1	·	·	·	·
CCCCOc1ccc(/C=C/C(=O)NCCc2nc3ccccc3[nH]2)cc1	-1.4	-0.6	-3.2	-1.2	-2.0	·	·	·	·
COc1ccc(-c2csc(N3C(=O)CNC3=S)n2)cc1	-1.8	16.9*	8.2*	5.5*	1.1*	14.3*	6.6*	15.6*	1.2	LXR ag=1.7;hcDAF12 ag=8.8*
Cc1nc2sc(-c3ccccc3)cc2c(=O)n1N	-1.9	16.8*	6.7*	4.7*	0.0	4.6*	1.1	5.1	0.7	LXR ag=1.1;hcDAF12 ag=4.1
COc1ccc(-n2ncc3c(NCC(C)C)ncnc32)cc1	0.3	10.6*	9.8*	5.0*	0.7	12.8*	4.1*	·	·	LXR ag=1.7;hcDAF12 ag=5.7*
COC(=O)C1CN(Cc2ccc(OC)cc2)CCS(=O)(=O)N1Cc1ccc(OC)cc1 (configuration not stated)	·	-1.6	0.2	-1.6	-0.8	·	·	·	·
O=C(O)CNC(=O)/C(=C\c1ccc2c(c1)OCO2)NC(=O)c1ccc(Br)cc1	·	3.9	-1.9	0.6	-0.7	·	·	·	·
COc1ccc(C(=O)Nc2nnc([C@@H]3C[C@H](O)[C@@H](CO)O3)s2)cc1	·	-0.2	0.2	0.6	0.0	·	·	·	·
CC(C)(C)c1ccc(C(=O)Nc2ccccc2Cl)cc1	5.0*	32.1*	10.1*	7.7*	1.5*	15.9*	6.5*	18.7*	1.1	LXR ag=1.5;hcDAF12 ag=9.4*
O=C(NCCOc1ccccc1Cl)c1ncn[nH]1	1.3	1.0	-0.9	-0.2	-1.6	·	·	·	·
NC(=Nc1ccccc1)N(c1ccccc1)c1ccccc1	0.6	0.0	2.7	-0.6	-0.9	·	·	·	·
COc1cccc(N(C(=O)c2nc3nccc(C)n3n2)c2nc3ccccc3s2)c1	1.2	19.7*	8.4*	4.0*	1.1*	·	·	16.4*	0.8	LXR ag=1.3;hcDAF12 ag=5.2
c1ccc2c(c1)OCc1nccn1-2	·	1.3	1.9	-0.7	-0.1	·	·	·	·
SMILES	DAX1 inh-1	hgDAF12 agonist	hcDAF-12 act	DAX1 inh-2	ssDAF12 agonist	DAX1 conf	SF1 AF2mut Luc	hgDAF12 conf	LXRb DAF12 ctr	others
Cc1cccc(-n2ncc3c(NC4CCCCC4)ncnc32)c1	0.6	25.4*	7.8*	6.8*	-0.2	12.5*	7.5*	12.2*	1.1	LXR ag=1.8;hcDAF12 ag=6.2*
COc1ccc(CNC(=O)C[C@@H]2C[C@H]3c4cc(NC(=O)C5CCC5)ccc4O[C@H]3[C@@H](CO)O2)cc1	0.3	-0.9	-1.4	-0.5	-1.7	·	·	·	·
O=C(Nc1ccncc1)c1ccc(NS(=O)(=O)c2ccc3[nH]c(=O)[nH]c3c2)cc1	0.1	1.0	-0.7	0.2	-1.0	·	·	·	·
COCc1ccc(CN2CCC(n3nccc3NC(=O)c3ccc4c(c3)OCO4)CC2)o1	-0.2	-1.3	0.4	-0.7	-1.0	·	·	·	·
Cc1ccc(/C=N/Nc2ccc3ccccc3n2)o1	-2.7	22.3*	8.8*	10.6*	1.1*	5.8*	1.4	11.2*	0.9	LXR ag=1.8;hcDAF12 ag=10.3*
O=C(CN1C(=O)S/C(=C\c2ccccc2)C1=O)NC1CCS(=O)(=O)C1 (configuration not stated)	0.1	-0.8	-1.8	-2.1	-1.4	·	·	·	·
COc1ccc(CN=C2Nc3ccccc3CS2)cc1	-0.1	14.2*	4.9	4.7*	1.2*	10.8*	7.2*	17.2*	0.9
COc1ccc(C=Nc2cccnc2N)cc1	0.6	·	·	·	·	·	·	·	·
Cc1ccc(-c2cc(C(=O)N3CCOCC3)no2)cc1	-2.2	7.5	1.8	1.2	0.1	·	·	·	·
